Common to all, as to assay: NCI-60 one-dose screen, 48 h (100 = growth as untreated, 0 = no growth, -100 = all killed)
Common to all, as to conditions: 10 µM

For assay [1], the system named is DU-145 prostate.
Assay [2] deals with K-562 leukemia.
Assay [3] deals with MALME-3M melanoma.
Assay [4] relates to RXF 393 renal.
For assay [5], the system named is SF-268 CNS.
Assay [6] deals with SF-295 CNS.
For assay [7], the system named is SF-539 CNS.
Assay [8] deals with UACC-257 melanoma.
Assay [9] relates to M14 melanoma.
Assay [10] has as its system MDA-MB-231 breast.

This is part of a sample that, as a whole, favours compounds with a hit. Of some 83,000 tested, about 20% had one in any assay.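 Results are percent growth after 48 hours of single-concentration exposure. 100 means growth as in untreated cells, lower positive values show inhibition; negative values down to -100 show cell death.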 Values without a mark were called inactive. Calls of active or inactive are those of the source. Rule for the calls: active = growth percent below 10; inactive = the rest.

On to `O=C(c1ccc([N+](=O)[O-])c([N+](=O)[O-])c1O)n1[nH]c(=O)c2ccccc2c1=O`, for which the growth is 25.4% in assay [1]; 12.8% in assay [2]; 71.7% in [3]; 66.7% in assay [4]; 76.9% in [5]; 90.9% in assay [6]. For the same compound, the growth was 66.6% in assay [7], 79.9% in assay [8] and 78.6% in assay [9].

For `Cc1cccc2cc(-c3cc(-c4ccccc4)nc(=O)[nH]3)c(Cl)nc12`, the growth in assay [1] is 91.7%; in [2], 44.3%; in [3], 96.6%; in assay [4], 88.3%; in assay [5], 96.3%; in assay [6], 76%. Moreover, the growth is 78.1% in assay [7], 99.7% in [8] and 98.6% in assay [9].

As to `O=c1nc(-c2ccccc2)cc(-c2cc3ccccc3nc2Cl)[nH]1`, the growth was 38.4% in assay [1]; -11.9% (active) in assay [2]; 54.9% in [3]; -16.1% (active) in [4]; 38.2% in assay [5]; 42.2% in assay [6]. Also, the growth in assay [7] is -47.4% (active); in assay [8], 91.2%; in [9], 38.6%.

In the case of `COc1cccc(-c2nn(-c3ccccc3)cc2-c2ccnc(NCCCNC(=O)Nc3ccc(F)cc3)c2)c1`, the growth in [1] was 54.1%; in [3] it was -24.7% (active); in assay [10], -1.32% (active); in [4], 0.912% (active); in [5] it was 26.1%; in [6], -40.5% (active). In addition, the values for the growth in assay [7] and in assay [8] were -29.9% (active) and -11.9% (active), respectively.

Take `O=C1Nc2cc(Cl)ccc2/C1=C/c1cccc(OCc2ccc(Br)cc2F)c1`: the growth in assay [1] was 4.44% (active); in assay [2], 1.92% (active); in assay [3], 33.8%; in [4], -15.1% (active); in assay [5] it was 9.99% (active); in assay [6], 5.06% (active). In addition, the growth in assay [7] was -6.14% (active); in [8], 45.9%.

In the case of `CC(=O)Nc1nc(-c2ccc(N3CCN(C)CC3)c(NS(=O)(=O)c3ccc(C(F)(F)F)cc3)c2)cs1`, the growth is 23.3% in [1]; 38.1% in assay [3]; 24.2% in assay [10]; -47% (active) in assay [4]; 41.1% in assay [5]; 46% in assay [6]. Further, the growth in assay [7] was -86.4% (active); in assay [8] it was 49.5%.

As for `Nc1nc(-c2ccccc2)cc(-c2cc3ccccc3nc2Cl)n1`, the growth in assay [1] is 81.5%; in [2] it was 20%; in assay [3], 88.4%; in assay [4] it was 85.2%; in assay [5], 88.3%; in assay [6], 78.6%. Further, the growth is 78.5% in assay [7], 97.8% in [8] and 84.2% in assay [9].

`Cc1ccc(-c2ccc(SCC(=O)Nc3ccc(Cl)c(C(F)(F)F)c3)nn2)cc1`: the growth in [1] was 23.9%; in assay [2] it was 4.76% (active); in [3], 38.7%; in [4], -32.5% (active); in assay [5] it was 38.6%; in assay [6], 13.2%. Also, the values for the growth in [7], in assay [8] and in [9] were -35.1% (active), 57.6% and 2.2% (active), respectively.

For the compound `O=c1[nH]n(C(=S)N/N=C/c2ccc(F)cc2)c(=O)c2ccccc12`, the growth in [1] was 68.9%; in [2], 11.2%; in assay [3] it was 80.4%; in assay [4] it was 57.3%; in assay [5], 104%; in assay [6], 74.4%. Besides, the growth in assay [7] was -50.9% (active); in [8] it was 95%; in assay [9], 78.1%.

As to `O=C1Nc2ccc(Cl)cc2/C1=C/c1cccc(OCc2ccccc2)c1`, the growth in assay [1] was 45.3%; in assay [2], 10.3%; in assay [3], 45.8%; in assay [4] it was -0.942% (active); in assay [5], 28.5%; in assay [6], 31.7%. Also, the growth in assay [7] was 35.3%; in assay [8] it was 45.8%; in [9], 27%.

Turning to `O=c1[nH]c2ccc(Cl)cc2cc1CSc1ccc(Nc2nccc(-c3ccc(Cl)cc3)n2)cc1`, the growth in assay [1] is 4.82% (active); in [2] it was 59.3%; in [3], 57.5%; in [10] it was 47%; in [5], 58.5%; in [6], 105%. Also, the growth is 45.7% in assay [7], 96.9% in [8] and 84.4% in assay [9].

As for `O=C(CSc1ccc(-c2ccc(Cl)cc2)nn1)Nc1ccc(Cl)c(C(F)(F)F)c1`, the growth in assay [1] is 80%; in assay [2] it was 9.36% (active); in assay [3] it was 54.1%; in assay [4], 71.1%; in assay [5], 73.7%; in assay [6] it was 56.3%. Moreover, the growth is 60.7% in assay [7], 67.7% in assay [8] and 50.6% in assay [9].

Turning to `COc1ccc2nc(Cl)c(-c3cc(-c4ccccc4)nc(N)n3)cc2c1`, the growth in [1] is 33.3%; in assay [2] it was 0.267% (active); in assay [3], 61%; in [4], -19.8% (active); in assay [5], 58.8%; in assay [6], 30.4%. Besides, the growth in [7] was -45.6% (active); in assay [8], 71.6%; in [9] it was 44.1%.

The values above are taken from PubChem BioAssay (NCI).
